This is an account of results in paper PMC11062922 (Nature Chemical Biology, 2023).

Structures are written as SMILES. Read-outs that look alike come from different tables or passages of the source.

One assay concerns ABL1. Further details: species or system human, MV4-11 + K-562 + COLO205 + SK-N-BE2 + OVCAR-8. The following applies: read-out: apparent Kd, n = 1.
Another assay has as its system ABL2. Further details: species or system human, MV4-11 + K-562 + COLO205 + SK-N-BE2 + OVCAR-8. The following applies: read-out: apparent Kd, n = 1.
Another assay relates to BCR. On the set-up: species or system human, MV4-11 + K-562 + COLO205 + SK-N-BE2 + OVCAR-8. The following applies: read-out: apparent Kd, n = 1.
The test system of the next assay is FYN. On the set-up: species or system human, MV4-11 + K-562 + COLO205 + SK-N-BE2 + OVCAR-8. The following applies: read-out: apparent Kd; compound concentrations: 100 nM and 1000 nM (sheet 'Samples'), CATDS: 2.5454703773251201E-2; n = 1.
The next assay relates to GAK. Further details: species or system human, MV4-11 + K-562 + COLO205 + SK-N-BE2 + OVCAR-8. The following applies: read-out: apparent Kd, n = 1.
In a further assay the test system is HCK. On the set-up: species or system human, MV4-11 + K-562 + COLO205 + SK-N-BE2 + OVCAR-8. The following applies: read-out: apparent Kd, compound concentrations: 100 nM and 1000 nM (sheet 'Samples'), n = 1.
A further assay concerns LCK. Further details: species or system human, MV4-11 + K-562 + COLO205 + SK-N-BE2 + OVCAR-8. The following applies: read-out: apparent Kd, n = 1.
The next assay deals with RET. Further details: species or system human, MV4-11 + K-562 + COLO205 + SK-N-BE2 + OVCAR-8. The following applies: read-out: apparent Kd, n = 1.
Another assay relates to RIPK2. On the set-up: species or system human, MV4-11 + K-562 + COLO205 + SK-N-BE2 + OVCAR-8. The following applies: read-out: apparent Kd, compound concentrations: 100 nM and 1000 nM (sheet 'Samples'), n = 1.
In the next assay the test system is RIPK3. On the set-up: species or system human, MV4-11 + K-562 + COLO205 + SK-N-BE2 + OVCAR-8. The following applies: read-out: apparent Kd; compound concentrations: 100 nM and 1000 nM (sheet 'Samples'), CATDS: 1.9089551984729902E-2; n = 1.
In a further assay the test system is TNK1. On the set-up: species or system human, MV4-11 + K-562 + COLO205 + SK-N-BE2 + OVCAR-8. The following applies: read-out: apparent Kd, n = 1.
The test system of another assay is YES1. Further details: species or system human, MV4-11 + K-562 + COLO205 + SK-N-BE2 + OVCAR-8. The following applies: read-out: apparent Kd, n = 1.
In the next assay the test system is CLK1. Further details: species or system human, MV4-11 + K-562 + COLO205 + SK-N-BE2 + OVCAR-8. The following applies: read-out: apparent Kd; compound concentrations:100 nM and 1000 nM (sheet 'Samples'); n = 1.
The next assay relates to CLK4. On the set-up: species or system human, MV4-11 + K-562 + COLO205 + SK-N-BE2 + OVCAR-8. The following applies: read-out: apparent Kd; compound concentrations:100 nM and 1000 nM (sheet 'Samples'); n = 1.
The target of the next assay is Q6ZSR9 (human, UniProt Q6ZSR9). Further details: species or system MV4-11 + K-562 + COLO205 + SK-N-BE2 + OVCAR-8. The following applies: read-out: apparent Kd; compound concentrations:100 nM and 1000 nM (sheet 'Samples'); n = 1.
Sequence of Q6ZSR9 (Q6ZSR9 whole entry, looked up): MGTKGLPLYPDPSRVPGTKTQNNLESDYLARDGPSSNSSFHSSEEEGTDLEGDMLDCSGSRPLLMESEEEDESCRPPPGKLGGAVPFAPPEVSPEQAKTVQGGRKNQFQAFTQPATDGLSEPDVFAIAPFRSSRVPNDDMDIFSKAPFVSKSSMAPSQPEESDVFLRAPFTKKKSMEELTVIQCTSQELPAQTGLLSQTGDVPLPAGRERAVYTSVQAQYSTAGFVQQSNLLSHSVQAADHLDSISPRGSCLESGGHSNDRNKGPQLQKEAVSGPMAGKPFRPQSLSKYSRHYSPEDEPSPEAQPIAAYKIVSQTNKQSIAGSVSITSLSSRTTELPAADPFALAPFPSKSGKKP
The test system of another assay is ACOX1. Further details: species or system human, MV4-11 + K-562 + COLO205 + SK-N-BE2 + OVCAR-8. The following applies: read-out: apparent Kd, n = 1.
Setting [1] is: compound concentrations:100 nM and 1000 nM (sheet 'Samples').

As to `CC(C)c1nc(-c2cccc(NS(=O)(=O)c3c(F)cccc3F)c2)c(-c2ccnc(Nc3ccc(N4CCOCC4)nc3)n2)s1.Cl` [GSK1723980B], the potency estimated from few doses was 301 nM in the assay on ABL1 (compound concentrations: 100 nM and 1000 nM (sheet 'Samples'), CATDS: 2.44032415333994E-2); 61.3 nM in the assay with ABL2 (compound concentrations: 100 nM and 1000 nM (sheet 'Samples'), CATDS: 5.9392404533495001E-2); 494 nM in the assay with BCR (compound concentrations: 100 nM and 1000 nM (sheet 'Samples'), CATDS: 2.01356126413582E-2); 273 nM with FYN; 41.9 nM with GAK (compound concentrations: 100 nM and 1000 nM (sheet 'Samples'), CATDS: 7.7994003352353694E-2); 353 nM in the assay with HCK (CATDS: 2.2853369268103E-2). The potency estimated from few doses is 166 nM in the assay on LCK (compound concentrations: 100 nM and 1000 nM (sheet 'Samples'), CATDS: 3.2406283014168501E-2); 183 nM with RET (compound concentrations: 100 nM and 1000 nM (sheet 'Samples'), CATDS: 3.0852467961072601E-2); 508 nM with RIPK2 (CATDS: 1.9945459179113199E-2); 580 nM with RIPK3; 104 nM in the assay with TNK1 (compound concentrations: 100 nM and 1000 nM (sheet 'Samples'), CATDS: 4.2309935228441099E-2); 206 nM in the assay on YES1 (compound concentrations: 100 nM and 1000 nM (sheet 'Samples'), CATDS: 2.9075172405301501E-2).
As for `Cl.Cn1c(=O)c(Cc2ccc(F)cc2F)cc2cnc(NC3CCOCC3)nc21` [RO3308757-001], the potency estimated from few doses is 1760 nM in the assay on ABL1 (setting [1]); 513 nM in the assay on ABL2 (setting [1]); 477 nM in the assay on BCR (setting [1]); 779 nM with CLK1; 1110 nM with CLK4; 434 nM in the assay on GAK (setting [1]). Besides, the potency estimated from few doses is 1220 nM with LCK (setting [1]); 1840 nM in the assay with Q6ZSR9; 877 nM with RET (setting [1]); 177 nM in the assay on TNK1 (setting [1]); 805 nM in the assay with YES1 (setting [1]).
In the case of `Nc1ncc(-c2cn[nH]c2)c2scc(-c3ccc4c(c3)CCN4C(=O)Cc3ccccc3)c12` [GSK2593067A], the potency estimated from few doses in the assay on ABL1 (compound concentrations: 100 nM and 1000 nM (sheet 'Samples'), CATDS: 6.1234065339549101E-2) is 1560 nM; with LCK (compound concentrations: 100 nM and 1000 nM (sheet 'Samples'), CATDS: 7.5344179504310702E-2), 841 nM; with RIPK2 (CATDS: 7.5110526663463406E-2) it was 848 nM.
Regarding `Cn1cc(C2=C(c3cn(CCCCCO)c4ccccc34)C(=O)NC2=O)c2ccccc21` [RO0318053-000], the potency estimated from few doses in the assay with ACOX1 (compound concentrations: 100 nM and 1000 nM (sheet 'Samples'), CATDS: 0.35843240047959801) is 34.1 nM.
Turning to `Clc1ccc(-c2nn3ncccc3c2-c2ccnc(Nc3ccccc3)n2)cc1` [GW829055X], the potency estimated from few doses in the assay on HCK (CATDS: 3.5992477058575501E-2) is 1500 nM.
As to `O=C1Nc2ccc(F)cc2/C1=C/c1ccc[nH]1` [RO0272148-000], the potency estimated from few doses in the assay with ACOX1 (compound concentrations: 100 nM and 1000 nM (sheet 'Samples'), CATDS: 0.35170736518262402) was 1160 nM.
In the case of `COc1cc2ncn(-c3cc(OCc4sccc4Cl)c(C(N)=O)s3)c2cc1OC` [GSK448459A], in the assay with ACOX1 (setting [1]), the potency estimated from few doses is 1270 nM.
On to `Cc1ccc(C(=O)NC2CC2)cc1-c1ccc2[nH]ncc2c1` [GW820759X], for which, in the assay on ACOX1 (compound concentrations: 100 nM and 1000 nM (sheet 'Samples'), CATDS: 0.303559006930335), the potency estimated from few doses is 1410 nM.
`COc1ccc(C2=C(Nc3cccc(O)c3)C(=O)NC2=O)cc1` [SB-390766]: in the assay with ACOX1 (setting [1]), the potency estimated from few doses is 861 nM.
